Data published in PubChem BioAssay (Tox21).
Records with an inconclusive call do not appear. Calls of active or inactive are those of the source. Unless noted, the call rests on the fitted dose curve; in most records, active means well fitted curve in the direction sought with a large enough effect in the repeat runs; inconclusive means weak or mixed curves; inactive means no such curve, though single readings can be large; an effect the other way counts as inactive or inconclusive.

Columns and labels:
[1] = qHTS assay to identify small molecule agonists of the peroxisome proliferator-activated receptor delta (PPARd) signaling pathway - cell viability counter screen (AID 743211); further: nearly all actives have a fitted effect of over 55% in size
Procedure, shortened: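 Luminescent ATP viability assay (CellTiter-Glo, 30 min RT) in UAS-bla HEK293H cells carrying the PPAR delta reporter construct, 3000 cells/well, after a 17 h compound treatment at 37 C.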

[2] = qHTS assay to identify small molecule antagonists of the peroxisome proliferator-activated receptor delta (PPARd) signaling pathway - cell viability counter screen (AID 743213); further: nearly all actives have a fitted effect of over 50% in size
Procedure, shortened: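 Viability counter-screen, qHTS format: PPARd-bla HEK293H, L165041 300 nM final, 17 h compound exposure at 37 C, CellTiter-Glo luminescence after 30 min RT.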

[3] = target: Bile acid receptor (Homo sapiens) (UniProt Q96RI1); assay: qHTS assay to identify small molecule antagonists of the farnesoid-X-receptor (FXR) signaling pathway (AID 743217; active means well fitted inhibition curve with a large enough effect in the signal ratio in the repeat runs, not every such curve was filed as active; the % refers to the signal ratio)
Chain of Bile acid receptor (Homo sapiens) (Q96RI1 whole entry, looked up): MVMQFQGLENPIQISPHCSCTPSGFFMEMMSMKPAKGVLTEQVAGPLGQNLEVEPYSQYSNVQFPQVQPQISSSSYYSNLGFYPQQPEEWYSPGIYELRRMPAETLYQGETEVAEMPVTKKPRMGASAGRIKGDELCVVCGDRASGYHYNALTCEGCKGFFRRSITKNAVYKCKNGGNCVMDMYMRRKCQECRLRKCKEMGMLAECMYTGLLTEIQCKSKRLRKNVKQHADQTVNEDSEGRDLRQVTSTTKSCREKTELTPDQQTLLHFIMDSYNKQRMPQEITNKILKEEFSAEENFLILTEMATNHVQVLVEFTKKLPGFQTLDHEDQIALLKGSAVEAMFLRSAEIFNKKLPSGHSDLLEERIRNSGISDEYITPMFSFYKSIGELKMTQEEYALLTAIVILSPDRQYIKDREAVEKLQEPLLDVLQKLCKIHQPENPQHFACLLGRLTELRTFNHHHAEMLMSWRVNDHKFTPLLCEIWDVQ
Procedure, shortened: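 GeneBLAzer FXR-UAS-bla HEK 293T, CDCA-stimulated (50 uM final). Compound treatment 16 h, 37 °C. Detection: beta-lactamase cleavage of B/G FRET substrate, fluorescence.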

[4] = qHTS assay to identify small molecule agonists of the farnesoid-X-receptor (FXR) signaling pathway - cell viability counter screen (AID 743218); further: nearly all actives have a fitted effect of over 45% in size
Procedure, shortened: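 Parallel cytotoxicity test: compound-treated (16 h, 37 C) HEK 293T FXR-bla reporter cells were lysed with CellTiter-Glo and luminescence recorded.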

[5] = target: Bile acid receptor (Homo sapiens) (UniProt Q96RI1); assay: qHTS assay to identify small molecule agonists of the farnesoid-X-receptor (FXR) signaling pathway (AID 743220; active means well fitted activation curve with a large enough effect in the signal ratio in the repeat runs, not every such curve was filed as active; the % refers to the signal ratio)
Procedure, shortened: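 Beta-lactamase reporter under UAS control in GeneBLAzer FXR HEK 293T cells (5000/well) measured with LiveBLAzer FRET substrate after 2 h at room temperature. Compound exposure lasted 16 h at 37C.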

[6] = qHTS assay to identify small molecule antagonists of the farnesoid-X-receptor (FXR) signaling pathway - cell viability counter screen (AID 743221; active means well fitted cell-killing curve with a large enough effect in the repeat runs, not every such curve was filed as active; further: nearly all actives have a fitted effect of over 50% in size)
Procedure, shortened: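 In GeneBLAzer FXR-UAS-bla HEK 293T cells stimulated with 50 uM chenodeoxycholic acid (final), compounds acted for 16 h at 37 C. Viability was assessed afterwards by CellTiter-Glo luminescence.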

[7] = target: Vitamin D3 receptor (Homo sapiens) (UniProt P11473); assay: qHTS assay to identify small molecule agonists of the vitamin D receptor (VDR) signaling pathway (AID 743222; calls by dose curve)
Chain of Vitamin D3 receptor (Homo sapiens) (P11473 whole entry, looked up): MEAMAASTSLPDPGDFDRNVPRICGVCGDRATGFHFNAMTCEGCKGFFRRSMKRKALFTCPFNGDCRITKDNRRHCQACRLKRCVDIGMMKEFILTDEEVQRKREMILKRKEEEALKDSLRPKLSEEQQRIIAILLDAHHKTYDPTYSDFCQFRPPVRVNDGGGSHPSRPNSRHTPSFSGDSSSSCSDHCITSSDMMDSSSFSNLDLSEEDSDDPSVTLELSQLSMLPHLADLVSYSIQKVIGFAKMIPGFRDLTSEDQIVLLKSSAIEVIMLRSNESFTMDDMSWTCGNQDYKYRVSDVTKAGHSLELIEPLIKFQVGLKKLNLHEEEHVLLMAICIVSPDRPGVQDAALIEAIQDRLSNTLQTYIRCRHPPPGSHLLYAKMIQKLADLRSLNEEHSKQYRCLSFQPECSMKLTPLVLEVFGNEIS
Procedure, shortened: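 In VDR-bla cells, compound-induced beta-lactamase expression is quantified by FRET substrate fluorescence. Treatment lasts 16 h at 37C; substrate develops 2 h at room temperature.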

[8] = target: Vitamin D3 receptor (Homo sapiens) (UniProt P11473); assay: qHTS assay to identify small molecule antagonists of the vitamin D receptor (VDR) signaling pathway (AID 743223; active means well fitted inhibition curve with a large enough effect in the signal ratio in the repeat runs, not every such curve was filed as active; the % refers to the signal ratio)
Procedure, shortened: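 Agonist 1alpha,25-dihydroxyvitamin D3 (3 nM in well) was added with each compound to VDR-bla cells preincubated 4 h. Cells stood 16 h at 37C, then FRET substrate 2 h at room temperature; fluorescence intensity recorded.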

[9] = target: Peroxisome proliferator-activated receptor delta (Homo sapiens) (UniProt Q03181); assay: qHTS assay to identify small molecule antagonists of the peroxisome proliferator-activated receptor delta (PPARd) signaling pathway (AID 743215; active means well fitted inhibition curve with a large enough effect in the signal ratio in the repeat runs, not every such curve was filed as active; the % refers to the signal ratio;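 further: cells stimulated with agonist L165041 at 300 nM final during compound exposure; series mostly up to about 62 µM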)
Chain of Peroxisome proliferator-activated receptor delta (Homo sapiens) (Q03181 whole entry, looked up): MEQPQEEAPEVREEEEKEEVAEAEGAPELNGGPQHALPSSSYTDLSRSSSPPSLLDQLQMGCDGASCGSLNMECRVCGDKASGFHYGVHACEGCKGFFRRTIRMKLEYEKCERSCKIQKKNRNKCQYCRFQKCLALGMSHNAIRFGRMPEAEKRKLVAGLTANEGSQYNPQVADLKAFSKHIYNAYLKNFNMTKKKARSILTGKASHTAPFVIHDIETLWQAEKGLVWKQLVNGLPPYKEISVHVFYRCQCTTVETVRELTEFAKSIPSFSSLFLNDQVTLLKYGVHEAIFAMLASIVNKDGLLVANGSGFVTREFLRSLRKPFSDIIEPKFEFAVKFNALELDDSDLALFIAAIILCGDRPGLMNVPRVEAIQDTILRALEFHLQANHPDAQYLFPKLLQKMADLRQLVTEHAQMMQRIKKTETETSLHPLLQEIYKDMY
Procedure, shortened: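 HEK293H UAS-bla, PPARd; agonist L165041 300 nM final with cpd in DMSO; 37 C 17 h; FRET substrate, RT 2 h; fluorescence intensity.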

[10] = target: Peroxisome proliferator-activated receptor delta (Homo sapiens) (UniProt Q03181); assay: qHTS assay to identify small molecule agonists of the peroxisome proliferator-activated receptor delta (PPARd) signaling pathway (AID 743212; calls by dose curve)
Procedure, shortened: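 A PPARd-bla HEK293H line with beta-lactamase under an Upstream Activator Sequence is treated with compounds at 37 C. Substrate loading for 2 h at room temperature precedes the fluorescence measurement.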
On the % scale 0 is the no-effect control and ±100 the full control effect.

CC(C)(C)c1cc(Cc2cc(C(C)(C)C)c(O)c(C(C)(C)C)c2)cc(C(C)(C)C)c1O
inactive: outcome [1] | outcome [2] | outcome [3] | outcome [4] | outcome [5] | outcome [6] | outcome [7] | outcome [8]

CCO[Si](CCCN)(OCC)OCC
inactive: outcome [1] | outcome [2] | outcome [9] | outcome [3] | outcome [4] | outcome [6] | outcome [7] | outcome [8]

CC(=O)OCc1ccccc1
inactive: outcome [1] | Potency [10] | outcome [2] | outcome [4] | outcome [6] | outcome [7] | outcome [8]

CN(C)c1ccc(O)c2c1C[C@H]1C[C@H]3[C@H](N(C)C)C(=O)C(C(N)=O)=C(O)[C@@]3(O)C(=O)C1=C2O
inactive: outcome [1] | outcome [2] | outcome [9] | outcome [4] | outcome [6] | outcome [7] | outcome [8]

CCO[Si](CCC#N)(OCC)OCC
inactive: outcome [1] | outcome [2] | outcome [3] | outcome [4] | outcome [6]

CCNC(=S)NCC
inactive: outcome [1] | Potency [10] | outcome [2] | outcome [4] | outcome [6] | outcome [7] | outcome [8]

CCCCCCCCCCCCCCCC(=O)OC(C)C
inactive: outcome [1] | outcome [2] | outcome [9] | outcome [4] | outcome [6] | outcome [7] | outcome [8]

CC(=O)CC(C)(C)O
inactive: outcome [1] | outcome [2] | outcome [9] | outcome [3] | outcome [4] | outcome [7] | outcome [8]

C=Cc1ccc(C)cc1
inactive: outcome [1] | outcome [2] | outcome [9] | outcome [4] | outcome [6] | outcome [7] | outcome [8]

CNC(=O)Oc1ccc2c(c1)[C@]1(C)CCN(C)[C@@H]1N2C
inactive: outcome [1] | outcome [2] | outcome [9] | outcome [3] | outcome [4] | outcome [6] | outcome [7] | outcome [8]

O=C(O)Cn1c(=O)n(Cc2ccc(Br)cc2F)c(=O)c2ccc(Cl)cc21
inactive: outcome [1] | outcome [2] | outcome [3] | outcome [4] | outcome [6] | outcome [7]

N[C@H](Cc1c[nH]c2ccccc12)C(=O)O
inactive: outcome [1] | outcome [2] | outcome [9] | outcome [4] | outcome [6] | outcome [7] | outcome [8]

CC(=O)CCC=C(C)C
inactive: outcome [1] | Potency [10] | outcome [2] | outcome [4] | outcome [6] | outcome [7] | outcome [8]

CC(=O)OC1CC(C)OC(C)O1 (centres undefined)
inactive: outcome [1] | outcome [2] | outcome [3] | outcome [4] | outcome [6]

Cc1ccc(S(=O)(=O)N=C=O)cc1
inactive: outcome [1] | Potency [10] | outcome [2] | outcome [4] | outcome [6] | outcome [7] | outcome [8]

CN(C)CCOC(=O)COc1ccc(Cl)cc1
inactive: outcome [1] | Potency [10] | outcome [2] | outcome [4] | outcome [6] | outcome [7] | outcome [8]

O=C(O)c1ccc(C(=O)O)c(C(=O)O)c1
inactive: outcome [1] | outcome [2] | outcome [9] | outcome [4] | outcome [6]

CCCCCC(=O)O
inactive: outcome [1] | Potency [10] | outcome [2] | outcome [4] | outcome [6] | outcome [7] | outcome [8]

COc1ccc(CCC(C)=O)cc1
inactive: outcome [1] | outcome [2] | outcome [9] | outcome [3] | outcome [4] | outcome [5] | outcome [6] | outcome [7] | outcome [8]

CC1(C)CC(N)CC(C)(CN)C1 (centres undefined)
inactive: outcome [1] | Potency [10] | outcome [2] | outcome [4] | outcome [6]

COc1ccc(N)c(C)c1
inactive: outcome [1] | outcome [2] | outcome [9] | outcome [3] | outcome [4] | outcome [6] | outcome [7] | outcome [8]

NC(=S)NNC(N)=S
inactive: outcome [1] | outcome [2] | outcome [9] | outcome [3] | outcome [6]

O=C(O)CCCCCCCCC(=O)O
inactive: outcome [1] | outcome [2] | outcome [3] | outcome [4] | outcome [5] | outcome [6] | outcome [7] | outcome [8]

COCCOC(=O)c1ccccc1C(=O)OCCOC
inactive: outcome [1] | outcome [2] | outcome [9] | outcome [4] | outcome [6] | outcome [7] | outcome [8]

O=c1[nH]cnc2[nH]ncc12
inactive: outcome [1] | outcome [2] | outcome [4] | outcome [6] | outcome [7] | outcome [8]

CC(O)CC(C)(C)O (centres undefined)
inactive: outcome [1] | outcome [2] | outcome [4] | outcome [6] | outcome [7] | outcome [8]

CCCCCCCCCCCCCCCCO
inactive: outcome [1] | outcome [2] | outcome [4] | outcome [6] | outcome [7] | outcome [8]

C=CC(=O)OCCC(=O)O
inactive: outcome [1] | outcome [2] | outcome [4] | outcome [6] | outcome [7] | outcome [8]

Brc1ccc(Br)c(Br)c1
inactive: outcome [1] | outcome [2] | outcome [4] | outcome [6] | outcome [7] | outcome [8]

CN1C(=O)CC[C@H]1c1cccnc1
inactive: outcome [1] | outcome [2] | outcome [4] | outcome [6]

CC(CCl)OP(=O)(OC(C)CCl)OC(C)CCl (centres undefined)
inactive: outcome [1] | outcome [2] | outcome [3] | outcome [4] | outcome [6] | outcome [7] | outcome [8]

CC(C)(C#N)c1cc(Cn2cncn2)cc(C(C)(C)C#N)c1
inactive: outcome [1] | outcome [2] | outcome [3] | outcome [4] | outcome [6] | outcome [7] | outcome [8]

COc1cc(OC)c(C(=O)CCCN2CCCC2)c(OC)c1
inactive: outcome [1] | outcome [2] | outcome [4] | outcome [6] | outcome [7] | outcome [8]

O=C(OCC1CCC2OC2C1)C1CCC2OC2C1 (centres undefined)
inactive: outcome [1] | outcome [2] | outcome [4] | outcome [6] | outcome [7]

O=C(O)c1ccc(S(=O)(=O)N(Cl)Cl)cc1
inactive: outcome [1] | outcome [2] | outcome [3] | outcome [4] | outcome [6] | outcome [7] | outcome [8]

NCCN1CCNCC1
inactive: outcome [1] | outcome [2] | outcome [4] | outcome [6] | outcome [7] | outcome [8]

CCCCOC(=O)c1ccc(N)cc1
inactive: outcome [1] | outcome [2] | outcome [4] | outcome [6] | outcome [7] | outcome [8]

C=C(C)[C@H]1CC=C(C)C(=O)C1
inactive: outcome [1] | outcome [2] | outcome [4] | outcome [6] | outcome [7] | outcome [8]

CCCCCCCCCCN
inactive: outcome [1] | outcome [2] | outcome [4] | outcome [6]

CC(CCO)CC(C)(C)C (centres undefined)
inactive: outcome [1] | outcome [2] | outcome [4] | outcome [6] | outcome [7]

CCOC(=O)c1ccc(N)cc1
inactive: outcome [1] | outcome [2] | outcome [3] | outcome [4] | outcome [6] | outcome [7] | outcome [8]

CNC(=S)N(C)C
inactive: outcome [1] | outcome [2] | outcome [4] | outcome [6] | outcome [7] | outcome [8]

COc1ccc(C)cc1N
inactive: outcome [1] | outcome [2] | outcome [4] | outcome [6] | outcome [7] | outcome [8]

c1ccc2c(c1)Cc1ccccc1-2
inactive: outcome [1] | outcome [2] | outcome [3] | outcome [4] | outcome [6] | outcome [7] | outcome [8]

CCCCCCCC=O
inactive: outcome [1] | outcome [2] | outcome [4] | outcome [6] | outcome [7] | outcome [8]

CC(=O)OCCOC(C)=O
inactive: outcome [1] | outcome [2] | outcome [4] | outcome [6] | outcome [7] | outcome [8]

CCCCCCCO
inactive: outcome [1] | outcome [2] | outcome [4] | outcome [6] | outcome [7] | outcome [8]

O=C(O)/C=C/C(=O)O
inactive: outcome [1] | outcome [2] | outcome [4] | outcome [6] | outcome [7] | outcome [8]

Nc1nc(N)nc(-c2ccccc2)n1
inactive: outcome [1] | outcome [2] | outcome [4] | outcome [6]

CCCCCCO
inactive: outcome [1] | outcome [2] | outcome [4] | outcome [6] | outcome [7] | outcome [8]

OCc1ccccc1
inactive: outcome [1] | outcome [2] | outcome [4] | outcome [6] | outcome [7] | outcome [8]

CCOCCOCCOCCO
inactive: outcome [1] | outcome [2] | outcome [3] | outcome [4] | outcome [6] | outcome [7] | outcome [8]

O=C1CCCC1
inactive: outcome [1] | outcome [2] | outcome [4] | outcome [6] | outcome [7] | outcome [8]

C=CCCCCCCCCC(=O)O
inactive: outcome [1] | outcome [2] | outcome [4] | outcome [6] | outcome [7] | outcome [8]

CC1(C)OC[C@@H]2O[C@@]3(C(=O)O)OC(C)(C)O[C@H]3[C@@H]2O1
inactive: outcome [1] | outcome [2] | outcome [4] | outcome [6] | outcome [7] | outcome [8]

CCCCCCC=O
inactive: outcome [1] | outcome [2] | outcome [4] | outcome [6] | outcome [7] | outcome [8]

Cc1ccc(C(C)C)c(O)c1
inactive: outcome [1] | outcome [2] | outcome [4] | outcome [6] | outcome [7] | outcome [8]

COc1ccccc1OCC(O)CO (centres undefined)
inactive: outcome [1] | outcome [2] | outcome [4] | outcome [6] | outcome [7] | outcome [8]

COC(=O)c1cccnc1
inactive: outcome [1] | outcome [2] | outcome [4] | outcome [6] | outcome [7] | outcome [8]

O=S(=O)(O)c1ccccc1
inactive: outcome [1] | outcome [2] | outcome [3] | outcome [4] | outcome [6] | outcome [7]

CCc1ccccc1CC
inactive: outcome [1] | viability change, negative = cytotoxic [2] -6.24% [at 13.7 µM] | viability change, negative = cytotoxic [4] 18.7% [at 13.2 µM] | outcome [6]

CC(C)CC(C)O (centres undefined)
inactive: outcome [1] | outcome [2] | outcome [3] | outcome [4] | outcome [6] | outcome [7] | outcome [8]
